This is an account of results in ChEMBL document CHEMBL4513216, “Probing the Open Global Health Chemical Diversity Library for Multistage-Active Starting Points for Next-Generation Antimalarials” (ACS Infect Dis, 2020).

Out of some 69,000 compounds screened, about 8,600 (12%) showed an effect of 50% or more. The list comes from a sample in which strong results are over-represented; it also holds similar structures and randomly drawn compounds.

This assay relates to Plasmodium berghei. In words: Screen against P. berghei liver stage (PbLuc), transformed with Luciferase, at 10uM. Type of assay: functional, HepG2. The conditions noted are these: tested at 10 uM.
`O=C(CC1CCN(c2ncnc3cccc(F)c23)CC1)N1CCCC1`: the INHIBITION came out at -18.5%.

Turning to `Cc1ccccc1CSc1nc(N)cc(N2CCOC(C(N)=O)C2)n1` (centres undefined), the INHIBITION is on record as -19.2%.

In the case of `COCCSCC(=O)NCc1ccc(N(C)C)nc1`, the INHIBITION was 43.5%.

As for `CC(NC(=O)NCCOc1ccc(Cl)cc1)c1nncn1C` (centres undefined), the INHIBITION was found to be 39.7%.

Regarding `O=C(Nc1ccc(F)cc1)C(c1ccccc1)N1CCOCC1` (centres undefined), the INHIBITION is listed as -3.94%.

`Cn1cc(CN2CCc3c(CNC(=O)C4CC4)cncc3C2)cn1`: the INHIBITION was found to be -17.2%.

For the compound `Cc1ccc(CN2CCCC(c3nn(C)c4nccnc34)C2)s1` (centres undefined), the INHIBITION amounted to 37.6%.

For the compound `CN(C)c1ccc(CN2C[C@@H]3CC[C@H]2CN(C2CCOCC2)C3)cn1`, the INHIBITION is 53.5%.

Take `CNC(=O)[C@@]12CCO[C@@H]1CCN(Cc1ccc3c(c1)OCO3)C2`: the INHIBITION is 3.69%.

With `O=C(NCCc1coc(-c2ccc(F)cc2)n1)NCC1CCOC1` (centres undefined), the INHIBITION is given as 13.8%.

Regarding `CCN(CC)S(=O)(=O)N1CCCC(c2ncc3c(n2)CCN(C)C3)C1` (centres undefined), the INHIBITION came out at 43.25%.

Turning to `COc1ccc(COCC(O)CNC(=O)Cc2ccc(C)cc2)cc1` (centres undefined), the INHIBITION is given as 11.2%.

For `CNC(=O)[C@H]1C[C@H]2OCC[C@H]2N(CC2CCOCC2)C1`, the INHIBITION was 10.5%.

Take `Cc1ncc(-c2ccnc(NCCO)n2)c(C2CCCCC2)n1`: the INHIBITION is 79.7%.

On to `Cc1ccc(N2CC3(CCN(c4nccs4)C3)C2)nn1`, for which the INHIBITION is listed as 58.5%.

Consider `O=C1CCCN1CCCC(=O)N1CCCCC1c1ccc(F)cc1` (centres undefined), for which the INHIBITION was 74.9%.

Consider `CC(=O)NCC(=O)NCC1(O)CCN(c2cnccn2)C1` (centres undefined), for which the INHIBITION amounted to 42.25%.

Consider `O=C(NCc1nc(NC2CCCC2)c2cc(Cl)ccc2n1)c1cncs1`, for which the INHIBITION is given as 68.6%.

On to `CCC(=O)N1CCC2(CC1)CN(C(C)=O)c1ccc(C)cc12`, for which the INHIBITION is reported as -47.5%.

On to `O=C1CCC[C@]2(CN(S(=O)(=O)N3CCCCC3)C[C@H]2c2cccnc2)N1`, for which the INHIBITION is 17.4%.

Turning to `CC(=O)NCC(=O)N1Cc2cc(-c3cc[nH]n3)ccc2C1c1cnco1` (centres undefined), the INHIBITION was 71.8%.

Turning to `CCN(CCNS(=O)(=O)N1CCOCC1)C(=O)OC(C)(C)C`, the INHIBITION was 41.3%.

`CSCCc1nc(-c2ccc3c(c2)OCO3)n(C)n1`: the INHIBITION was 25.9%.

`Cc1cc(C)n(CC(=O)N(C)Cc2csc(-c3cccs3)n2)c(=O)n1`: the INHIBITION stood at 38.5%.

`CCc1n[nH]c(C2CN(Cc3nc(C4CC4)no3)CCO2)n1` (centres undefined): the INHIBITION is 64.9%.

Take `Cc1ccc(S(=O)(=O)n2ccn(C(=O)CC(C)C)c2=O)cc1`: the INHIBITION is given as 40%.

As to `Cc1csc(N2CCN(Cc3cccnc3)CC2C)n1` (centres undefined), the INHIBITION turned out to be 61.8%.

In the case of `Cc1nccn1CCCNc1nccnc1C#N`, the INHIBITION is listed as 12.9%.

As to `O=C(NCCCn1cncn1)c1ccc(-c2ccccc2)[nH]c1=O`, the INHIBITION stood at -12.9%.

As to `CC(=O)N1CCCn2nc(CNC(=O)N3CCCCC3)cc2C1`, the INHIBITION is reported as 14.3%.

`O=C(O)c1ncccc1OCC(F)(F)F`: the INHIBITION is reported as 59.1%.

As for `Cc1nc(C)n(CC2CCCN(CC(=O)Nc3nnc(C)s3)C2)n1` (centres undefined), the INHIBITION worked out at 33.25%.

As for `O=C(NCc1cccc(N2CC=CC2)c1)NC1CC1`, the INHIBITION is reported as -37.7%.

Regarding `CC(C(=O)N1CCN(c2ccccc2)CC1)n1cc(Br)cn1` (centres undefined), the INHIBITION came out at -35.4%.

For the compound `Cn1c(C(=O)NC(Cc2ccsc2)c2cccnc2)cc(=O)n(C)c1=O` (centres undefined), the INHIBITION is listed as -12.3%.

Regarding `Cc1nnc(N2C[C@H](C(=O)NCc3ccco3)[C@@H]3CCO[C@@H]3C2)s1`, the INHIBITION was determined as 15.4%.

`Cc1cnccc1CNCc1ccc(OC23CCCN(CC2)C3)cc1` (centres undefined): the INHIBITION is reported as 21.525%.

With `COc1cccc2c1OCC(NC(=O)NC1CCN(C3CC3)CC1)C2` (centres undefined), the INHIBITION is on record as -3.16%.

`CCCc1cnc(C)nc1N1CCC(Cn2cc(C(C)O)nn2)CC1` (centres undefined): the INHIBITION came out at 17.5%.

For the compound `COc1ccccc1CNC(Cc1cccs1)c1nc(C)c(C)s1` (centres undefined), the INHIBITION turned out to be 55.6%.

`CCN(Cc1ccc2c(c1)OCCO2)C(=O)NCCc1cnn(C)c1`: the INHIBITION turned out to be 8.15%.

`Cc1occc1C(=O)N1CCC2(CCC(C(=O)NCC3CC3)O2)CC1` (centres undefined): the INHIBITION was determined as -5.94%.

Regarding `O=C(CCCN1C(=O)CCC1=O)NCC1(c2ccccc2)CCC1`, the INHIBITION worked out at -9.37%.

Take `Cc1nc(C)n(CCNC(=O)C2(C)CC(c3ccccc3)=NO2)n1` (centres undefined): the INHIBITION is 23%.

Turning to `CC(C)N(C)S(=O)(=O)c1ccc2c(c1)CCN(C(=O)c1cccnn1)C2`, the INHIBITION is given as 23.2%.

`Cc1nccn1C1CCCN(C(=O)c2cccc(Cn3ccnc3)c2)C1` (centres undefined): the INHIBITION is reported as -6.14%.

As for `COc1cc(C)nc(N2CCN(C(C)c3nc(C)no3)CC2)n1` (centres undefined), the INHIBITION was -72.5%.

As to `N#Cc1nc(COc2ccc3c(c2)OCO3)oc1N1CCCC1`, the INHIBITION is 45.2%.

Take `CC(=O)Nc1ccc(CNCC(O)c2ccc(Cl)cc2)cc1` (centres undefined): the INHIBITION turned out to be 45.7%.

Consider `CCOCCCNC(=O)CN(c1ccc(C)c(C)c1)S(C)(=O)=O`, for which the INHIBITION is on record as 18.4%.

Take `O=C1N(Cc2ccc(F)c(F)c2)CCCC12CCN(C1CCCC1)C2` (centres undefined): the INHIBITION was 37.4%.

On to `CCS(=O)(=O)N1CCC2(CC1)COC(COc1cccnc1)C2` (centres undefined), for which the INHIBITION is reported as 5.63%.

On to `Oc1cc(-c2nccs2)nc(C2CCN(Cc3cccs3)CC2)n1`, for which the INHIBITION came to 2.55%.

Turning to `O=C(c1cccs1)N1CC[C@@H]2[C@H]1CCC(=O)N2c1ccccc1`, the INHIBITION is given as 40.3%.

Consider `CCn1ncc2c1C(COC)CN(S(=O)(=O)N(C)C)C2` (centres undefined), for which the INHIBITION is 10%.

In the case of `Cc1cccc(CNC[C@H]2Cn3cc(-c4ccccc4)nc3CO2)n1`, the INHIBITION is reported as -23.2%.

On to `CS(=O)(=O)N1C[C@@H](F)[C@@H](OCc2nc3ccccc3o2)C1`, for which the INHIBITION was 41.1%.

Regarding `O=C(c1cc(-n2cccn2)ccn1)N1CCOc2ccncc21`, the INHIBITION came out at 52.9%.

With `Cc1c(C2CCOC(C)(C)C2)nc(N)c(C#N)c1-c1ccc(O)cc1` (centres undefined), the INHIBITION was 30.1%.

For the compound `NC1(c2nc(-c3cccs3)cc(=O)[nH]2)CCCC1`, the INHIBITION is reported as -35.8%.

For the compound `CN(C)C[C@]12COC[C@H]1CN(C(=O)CCc1ccccc1)C2`, the INHIBITION is recorded as 6.66%.

On to `Cc1nccn1CCCC(=O)N1CCCN(c2cccnn2)CC1`, for which the INHIBITION was determined as 10%.

In the case of `Cc1nc[nH]c1CN1C[C@H]2CC[C@@H](C1)N(C(=O)CCNS(C)(=O)=O)C2`, the INHIBITION was 26.8%.

With `Cc1csc(NC(=O)c2cccnc2N2CCOCC2)n1`, the INHIBITION is -3.39%.

Turning to `CN1CCCN(c2nccc(-c3c[nH]nc3-c3ccncc3)n2)CC1`, the INHIBITION is reported as 42.6%.

Take `Cc1c[nH]nc1C1CCCN1Cc1nccn1C` (centres undefined): the INHIBITION is given as 18.4%.

`NC1CCc2nc(-c3cccnc3)nc(Nc3ccc(F)cc3)c2C1` (centres undefined): the INHIBITION came to 63.85%.

In the case of `Cc1cc2[nH]c(=O)oc2cc1S(=O)(=O)N1C[C@@H](N(C)C)[C@H](C(C)C)C1`, the INHIBITION was found to be 26.5%.

For the compound `COc1ccc(-c2csc3c2c(N)nc(=O)n3CCCN(C)C)cc1`, the INHIBITION came out at 60.1%.
